A short description of assay [1]: Caspase-3/7 induction in HepG2 cells by small molecules, qHTS assay (AID 1346978). Note: nearly all actives have a fitted effect of over 15% in size. Note: potency is the fitted concentration of half-maximal effect. The essentials:
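Wild-type HepG2 cells (2,000/well) were settled 5 h at 37 C, 5% CO2, then exposed to compounds in DMSO for 17 h. Caspase-3/7 activity was read by luminescence 30 min after adding Caspase-Glo 3/7 reagent at room temperature.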

A short description of assay [2]: Caspase-3/7 induction in CHO-K1 cells by small molecules, qHTS cell viability counter screen (AID 1346979). Note: nearly all actives have a fitted effect of over 35% in size. Note: potency is the fitted concentration of half-maximal effect. In outline: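 Cytotoxicity counter screen: CellTiter-Fluor added to compound-treated wild-type CHO-K1 cells at 16 h (37C, 5% CO2), fluorescence measured 1 h later; same wells as caspase-3/7 measurement.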
A short description of assay [3]: Caspase-3/7 induction in CHO-K1 cells by small molecules, qHTS assay (AID 1346980). Note: nearly all actives have a fitted effect of over 15% in size. Note: potency is the fitted concentration of half-maximal effect. The essentials:
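Wild-type cells were seeded at 1,500 per well and settled 5 hr at 37 C, 5% CO2, then exposed to DMSO-dissolved compounds for 17 hr. Caspase-Glo 3/7 reagent was added, and luminescence was read after 30min at room temperature.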

The target of assay [4] is Nuclear receptor subfamily 1 group I member 2 (Homo sapiens) (UniProt O75469). Put plainly: Human pregnane X receptor (PXR) small molecule agonists, qHTS assay (AID 1346982). For activation: % is set by controls: 0 for no effect and ±100 for the full control effect. Note: nearly all actives have a fitted effect of over 35% in size. Note: potency is the fitted concentration of half-maximal effect. The essentials:
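Stable HepG2 line reporting PXR-mediated CYP3A4 expression via luciferase. Treatment: 24 hr with compounds in DMSO at 37 C. Detection: ONE-Glo luminescence.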

In assay [5] the target is Cytochrome P450 2C19 (Homo sapiens) (UniProt P33261). Put plainly: Cytochrome P450 Family 2 Subfamily C Member 19 (CYP2C19) small molecule antagonists: luciferase reporter qHTS assay (AID 1671197). Note: nearly all actives have a fitted effect of over 65% in size. Note: potency is the fitted concentration of half-maximal effect. In outline: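 Luminescent readout of CYP2C19 activity: luciferin product detected 20 min after adding detection reagent. Before that, compound and enzyme-substrate mix preincubated 10 min at room temperature; NADPH-regenerating system started a 1 h, 37C reaction. Ketoconazole as positive control.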
Chain of Cytochrome P450 2C19 (Homo sapiens) (P33261 whole entry, looked up): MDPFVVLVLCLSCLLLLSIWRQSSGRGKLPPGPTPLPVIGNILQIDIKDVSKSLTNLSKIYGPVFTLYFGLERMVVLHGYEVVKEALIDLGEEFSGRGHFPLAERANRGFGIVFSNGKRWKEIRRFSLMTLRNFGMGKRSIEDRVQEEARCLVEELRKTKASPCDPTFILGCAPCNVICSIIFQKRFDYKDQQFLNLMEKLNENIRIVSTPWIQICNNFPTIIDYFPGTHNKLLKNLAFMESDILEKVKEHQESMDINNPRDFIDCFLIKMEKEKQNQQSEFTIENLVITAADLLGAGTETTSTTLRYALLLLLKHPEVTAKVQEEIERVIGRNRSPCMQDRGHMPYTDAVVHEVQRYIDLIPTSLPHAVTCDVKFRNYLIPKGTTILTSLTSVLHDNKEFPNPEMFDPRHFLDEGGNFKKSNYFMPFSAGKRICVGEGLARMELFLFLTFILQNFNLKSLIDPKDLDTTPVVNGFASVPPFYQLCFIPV

Assay [6] deals with Cytochrome P450 2C9 (Homo sapiens) (UniProt P11712). Put plainly: Cytochrome P450 Family 2 Subfamily C Member 9 (CYP2C9) small molecule antagonists: luciferase reporter qHTS assay (AID 1671198). Note: nearly all actives have a fitted effect of over 50% in size. Note: potency is the fitted concentration of half-maximal effect. In outline: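 CYP2C9 activity was measured with a P450-Glo proluciferin substrate. Enzyme–substrate mix was held with compound for 10 min at room temperature, then NADPH regeneration solution was added for 1 h at 37C. Luciferin product was read as luminescence.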
Chain of Cytochrome P450 2C9 (Homo sapiens) (P11712 whole entry, looked up): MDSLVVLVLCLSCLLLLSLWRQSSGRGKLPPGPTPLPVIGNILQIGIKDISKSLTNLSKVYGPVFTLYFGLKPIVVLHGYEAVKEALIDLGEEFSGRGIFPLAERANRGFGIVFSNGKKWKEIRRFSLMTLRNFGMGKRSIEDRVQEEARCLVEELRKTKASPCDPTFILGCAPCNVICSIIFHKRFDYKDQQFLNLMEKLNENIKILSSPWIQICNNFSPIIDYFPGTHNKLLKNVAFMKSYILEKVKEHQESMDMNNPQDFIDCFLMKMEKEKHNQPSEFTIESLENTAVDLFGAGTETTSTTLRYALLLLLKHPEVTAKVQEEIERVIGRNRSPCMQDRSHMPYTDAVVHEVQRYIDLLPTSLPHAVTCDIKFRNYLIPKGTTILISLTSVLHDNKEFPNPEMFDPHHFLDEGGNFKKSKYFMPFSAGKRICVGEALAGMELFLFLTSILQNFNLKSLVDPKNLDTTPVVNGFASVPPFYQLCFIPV

In assay [7] the target is Cytochrome P450 1A2 (Homo sapiens) (UniProt P05177). Put plainly: Cytochrome P450 Family 1 Subfamily A Member 2 (CYP1A2) small molecule antagonists: luciferase reporter qHTS assay (AID 1671199). Note: potency is the fitted concentration of half-maximal effect; nearly all actives have a fitted effect of over 50% in size. In outline:
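Read-out is luminescence from luciferin detection reagent (20 min) proportional to CYP1A2 activity; compounds in DMSO preincubated 10 min with enzyme and proluciferin substrate, then NADPH regeneration solution, 1 h, room temperature.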

Assay [8] has as its target Voltage-gated inwardly rectifying potassium channel KCNH2 (Homo sapiens) (UniProt Q12809). Put plainly: Human Ether-a-go-go-Related Gene (hERG) channel small molecule antagonists: fluorescence cell-based qHTS assay (AID 1671200). Note: nearly all actives have a fitted effect of over 50% in size. Note: potency is the fitted concentration of half-maximal effect. In outline:
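Thallium flux as potassium surrogate: FluxOR II dye loaded 1 h at room temperature into hERG-expressing U2OS cells, then stimulus buffer added after 10 min. Kinetic 480 nm excitation/540 nm emission read, 2 min.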

Assay [9] concerns the target Cytochrome P450 3A4 (Homo sapiens) (UniProt P08684). Put plainly: Cytochrome P450 Family 3 Subfamily A Member 4 (CYP3A4) small molecule antagonists: luciferase reporter qHTS assay (AID 1671201). Note: nearly all actives have a fitted effect of over 50% in size. Note: potency is the fitted concentration of half-maximal effect. The essentials: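 Recombinant human CYP3A4 converts a proluciferin substrate to luciferin over 1 h at room temperature after NADPH regeneration solution is added (compound preincubated 10 min); detection reagent stops reaction, luminescence read 20 min later as relative units.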

Assay [10] has as its target Nuclear receptor subfamily 1 group I member 2 (Rattus norvegicus) (UniProt Q9R1A7). Put plainly: Rat pregnane X receptor (rPXR) activation by small molecules, qHTS assay (AID 1346983). Note: % is set by controls: 0 for no effect and ±100 for the full control effect; nearly all actives have a fitted effect of over 20% in size. To be noted: rPXR luciferase reporter cells, One-Glo luminescence, 24 h; max activation: stronger effect = higher value. The essentials:
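Cell-based rPXR luciferase reporter assay, 2,000 cells per well, rested 5hr at 37 C before compound addition in DMSO, then 24 hr at 37 C. One-Glo reagent was added and luminescence read after 30 min at room temperature.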

The target of assay [11] is Cytochrome P450 2D6 (Homo sapiens) (UniProt P10635). In words: Cytochrome P450 Family 2 Subfamily D Member 6 (CYP2D6) small molecule antagonists: luciferase reporter qHTS assay (AID 1671196). Note: nearly all actives have a fitted effect of over 50% in size. Note: potency is the fitted concentration of half-maximal effect. The essentials: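 Chemicals tested for interference with CYP2D6 activity; proluciferin substrate, NADPH regeneration, 1 h at room temperature, luminescent detection.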
Chain of Cytochrome P450 2D6 (Homo sapiens) (P10635 whole entry, looked up): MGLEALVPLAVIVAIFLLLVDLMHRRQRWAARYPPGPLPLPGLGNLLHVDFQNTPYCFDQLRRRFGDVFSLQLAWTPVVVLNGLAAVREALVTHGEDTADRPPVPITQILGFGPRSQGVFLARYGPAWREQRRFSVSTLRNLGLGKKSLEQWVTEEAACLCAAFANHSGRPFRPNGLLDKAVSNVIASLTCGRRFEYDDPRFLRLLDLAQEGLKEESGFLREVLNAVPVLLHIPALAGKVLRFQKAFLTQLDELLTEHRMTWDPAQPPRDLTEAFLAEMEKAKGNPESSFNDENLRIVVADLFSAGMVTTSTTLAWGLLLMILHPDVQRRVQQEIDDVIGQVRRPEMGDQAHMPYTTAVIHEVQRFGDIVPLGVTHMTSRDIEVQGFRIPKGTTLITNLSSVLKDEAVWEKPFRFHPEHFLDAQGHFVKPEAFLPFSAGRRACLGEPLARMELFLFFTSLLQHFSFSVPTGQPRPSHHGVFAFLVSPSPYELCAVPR
Assay [12] is described as follows: Caspase-3/7 induction in HepG2 cells by small molecules, qHTS cell viability counter screen (AID 1346981). Note: potency is the fitted concentration of half-maximal effect; nearly all actives have a fitted effect of over 30% in size. The essentials: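 Treatment of HepG2 cells with DMSO-delivered compounds ran 16 hr at 37 C following a 5-hr pre-incubation of 2,000 cells/well. CellTiter-Fluor fluorescence, read after 1 hr, served as the viability measure in a qHTS format.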

Where “and” joins values, the source holds several entries; their conditions need not be identical. Equal values may be shown once. Records with an inconclusive call do not appear. Where a structure was tested more than once in an assay, its records may differ in their call. Calls of active or inactive are those of the source. Calls come from the whole dose curve; as a rule, active = well fitted curve in the direction sought with a large enough effect in the repeat runs; inconclusive = weak or mixed curves; inactive = no such curve, though single readings can be large; an effect the other way counts as inactive or inconclusive.

Chain of Nuclear receptor subfamily 1 group I member 2 (Homo sapiens) (O75469 whole entry, looked up): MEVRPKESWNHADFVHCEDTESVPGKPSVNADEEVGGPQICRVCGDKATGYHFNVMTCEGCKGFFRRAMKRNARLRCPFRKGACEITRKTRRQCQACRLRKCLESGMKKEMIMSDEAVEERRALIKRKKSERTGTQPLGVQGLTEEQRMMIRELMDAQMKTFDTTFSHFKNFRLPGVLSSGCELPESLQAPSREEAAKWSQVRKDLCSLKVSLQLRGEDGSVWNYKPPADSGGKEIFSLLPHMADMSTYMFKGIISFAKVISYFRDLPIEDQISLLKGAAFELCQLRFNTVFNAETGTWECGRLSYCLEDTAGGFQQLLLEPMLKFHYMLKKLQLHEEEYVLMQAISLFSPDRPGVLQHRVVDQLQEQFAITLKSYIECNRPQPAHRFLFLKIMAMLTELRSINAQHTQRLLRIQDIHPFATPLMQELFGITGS
Chain of Cytochrome P450 3A4 (Homo sapiens) (P08684 whole entry, looked up): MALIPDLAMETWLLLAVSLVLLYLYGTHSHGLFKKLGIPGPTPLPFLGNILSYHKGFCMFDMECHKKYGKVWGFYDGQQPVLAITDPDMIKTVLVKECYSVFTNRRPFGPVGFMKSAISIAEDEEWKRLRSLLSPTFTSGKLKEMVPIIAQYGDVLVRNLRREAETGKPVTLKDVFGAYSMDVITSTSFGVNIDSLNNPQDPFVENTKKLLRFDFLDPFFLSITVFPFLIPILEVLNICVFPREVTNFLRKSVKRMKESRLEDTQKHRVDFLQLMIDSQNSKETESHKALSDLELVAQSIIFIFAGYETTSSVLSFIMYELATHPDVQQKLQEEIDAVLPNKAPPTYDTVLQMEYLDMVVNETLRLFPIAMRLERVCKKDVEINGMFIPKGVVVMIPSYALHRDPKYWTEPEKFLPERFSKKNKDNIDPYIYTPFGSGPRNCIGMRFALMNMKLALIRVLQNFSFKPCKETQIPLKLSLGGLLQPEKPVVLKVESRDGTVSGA
Chain of Cytochrome P450 1A2 (Homo sapiens) (P05177 whole entry, looked up): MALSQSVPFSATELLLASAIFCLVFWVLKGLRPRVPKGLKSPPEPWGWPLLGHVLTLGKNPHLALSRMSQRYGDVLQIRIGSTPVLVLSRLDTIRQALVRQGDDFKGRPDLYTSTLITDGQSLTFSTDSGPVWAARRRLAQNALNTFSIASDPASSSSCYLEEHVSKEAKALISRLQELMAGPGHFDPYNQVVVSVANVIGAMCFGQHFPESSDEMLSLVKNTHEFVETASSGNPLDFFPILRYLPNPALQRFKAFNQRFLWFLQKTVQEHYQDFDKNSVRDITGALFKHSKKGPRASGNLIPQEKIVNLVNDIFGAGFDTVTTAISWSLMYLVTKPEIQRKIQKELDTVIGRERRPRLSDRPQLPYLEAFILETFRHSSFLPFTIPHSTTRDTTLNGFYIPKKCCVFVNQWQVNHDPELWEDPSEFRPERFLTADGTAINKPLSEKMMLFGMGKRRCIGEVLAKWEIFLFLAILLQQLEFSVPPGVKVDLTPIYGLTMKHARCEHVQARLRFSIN
Chain of Voltage-gated inwardly rectifying potassium channel KCNH2 (Homo sapiens) (Q12809 whole entry, looked up): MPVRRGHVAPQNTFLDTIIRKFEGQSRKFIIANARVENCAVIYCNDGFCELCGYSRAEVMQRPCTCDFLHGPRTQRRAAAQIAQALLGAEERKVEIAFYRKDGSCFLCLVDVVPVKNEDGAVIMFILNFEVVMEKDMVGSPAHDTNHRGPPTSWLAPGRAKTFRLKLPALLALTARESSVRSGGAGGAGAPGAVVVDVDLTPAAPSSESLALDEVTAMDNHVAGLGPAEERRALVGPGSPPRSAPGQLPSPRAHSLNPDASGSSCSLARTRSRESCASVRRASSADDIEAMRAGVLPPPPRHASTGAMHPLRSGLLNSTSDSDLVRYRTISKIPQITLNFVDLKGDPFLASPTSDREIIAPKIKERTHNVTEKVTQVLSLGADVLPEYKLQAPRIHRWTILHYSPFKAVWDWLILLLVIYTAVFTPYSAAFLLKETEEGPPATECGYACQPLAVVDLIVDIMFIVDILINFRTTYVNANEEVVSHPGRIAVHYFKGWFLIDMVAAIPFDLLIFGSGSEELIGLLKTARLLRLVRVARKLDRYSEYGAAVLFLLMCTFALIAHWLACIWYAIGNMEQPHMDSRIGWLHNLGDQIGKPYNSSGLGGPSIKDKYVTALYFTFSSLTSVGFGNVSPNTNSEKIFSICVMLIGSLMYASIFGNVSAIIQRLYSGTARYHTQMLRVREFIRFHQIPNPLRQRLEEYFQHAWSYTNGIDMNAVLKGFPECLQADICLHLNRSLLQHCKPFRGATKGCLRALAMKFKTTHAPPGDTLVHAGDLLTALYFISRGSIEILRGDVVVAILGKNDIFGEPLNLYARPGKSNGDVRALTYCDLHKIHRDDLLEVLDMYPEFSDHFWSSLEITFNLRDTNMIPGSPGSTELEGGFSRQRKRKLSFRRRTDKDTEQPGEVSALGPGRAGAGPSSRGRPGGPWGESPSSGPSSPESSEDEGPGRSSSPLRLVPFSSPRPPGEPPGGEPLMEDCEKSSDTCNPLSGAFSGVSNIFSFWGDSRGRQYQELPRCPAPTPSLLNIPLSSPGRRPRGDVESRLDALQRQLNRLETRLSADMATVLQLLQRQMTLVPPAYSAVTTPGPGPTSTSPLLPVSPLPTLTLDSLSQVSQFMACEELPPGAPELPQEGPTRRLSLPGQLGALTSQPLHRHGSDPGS
Chain of Nuclear receptor subfamily 1 group I member 2 (Rattus norvegicus) (Q9R1A7 whole entry, looked up): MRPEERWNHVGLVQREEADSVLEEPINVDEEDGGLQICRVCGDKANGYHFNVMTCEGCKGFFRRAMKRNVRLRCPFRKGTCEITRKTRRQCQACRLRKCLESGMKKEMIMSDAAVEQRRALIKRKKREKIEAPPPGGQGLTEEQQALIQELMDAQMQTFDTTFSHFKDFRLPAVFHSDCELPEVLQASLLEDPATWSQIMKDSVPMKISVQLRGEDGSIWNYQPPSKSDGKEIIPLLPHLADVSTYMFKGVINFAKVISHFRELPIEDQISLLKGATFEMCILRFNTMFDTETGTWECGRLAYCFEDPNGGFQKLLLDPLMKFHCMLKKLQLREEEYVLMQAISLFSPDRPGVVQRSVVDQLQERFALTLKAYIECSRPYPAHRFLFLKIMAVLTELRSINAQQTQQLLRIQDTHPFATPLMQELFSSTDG

Regarding `Oc1ccc2cc(SSc3ccc4cc(O)ccc4c3)ccc2c1`, the Potency entry in assay [1], in [3] and in assay [8] was “inactive” each time. Also, the Potency was 48.6 µM (active) and 54.5 µM (active) in [2]; 17.2 µM (active) and 15.4 µM (active) in [4]; 35.6 µM (active) in assay [5]; 71.1 µM (active) and 39.9 µM (active) in assay [6]; 63.4 µM (active) and 63.3 µM (active) in assay [7]; 14.2 µM (active) and 31.7 µM (active) in [9].

As for `CC(C)(C)c1ccc(C(=O)CCCN2CCC(OC(c3ccccc3)c3ccccc3)CC2)cc1`, the figures for the Potency in assay [1], in assay [2] and in assay [3] were 29.8 µM (active), 18.8 µM (active) and 21.1 µM (active), respectively. Also, the max activation in [10] is -2.11% (inactive).

Take `O=C1C=CC(=O)N1`: the Potency result in assay [1], in [3], in [4], in assay [11], in assay [6] and in assay [8] was “inactive” each time. Also, the Potency result in assay [9] was “inactive”. Besides, the Potency in [2] was 5.59 µM (active); in assay [7], 32.6 µM (active).

In the case of `CCCCCCCCOC(=O)c1ccc(O)cc1`, the Potency was 27.3 µM (active) in assay [1]; 24.3 µM (active) in [2]; 30.5 µM (active) and inactive in [4]; 56.2 µM (active) and 39.9 µM (active) in assay [11]; 22.4 µM (active) and 10 µM (active) in [5]; 19.9 µM (active) and 12.6 µM (active) in assay [7]. Besides, the Potency result in assay [3] and in [8] was “inactive” throughout.

As for `COCCCC/C(=N\OCCN)c1ccc(C(F)(F)F)cc1`, the Potency entry in [1], in assay [2] and in assay [3] was “inactive” in each case. The Potency in assay [11] is 1.95 µM (active); in assay [5], 0.692 µM (active); in [6], 3.89 µM (active); in [7], 0.204 µM (active).

As to `CCc1cc(Cc2cc(CC)c(N)c(CC)c2)cc(CC)c1N`, the Potency result in assay [1], in assay [3] and in [8] was “inactive” each time. Moreover, the Potency in assay [2] is 27.3 µM (active); in [4], 21.7 µM (active); in assay [11] it was 25.2 µM (active); in assay [5] it was 0.71 µM (active); in assay [7], 10 µM (active); in [9] it was 0.633 µM (active).

`N=C1N=C(N)c2ccccc21`: the Potency is 54.5 µM (active) in assay [1]; 61.1 µM (active) in assay [2]; 27.3 µM (active) in [12]; 24.3 µM (active) in [4]; 56.4 µM (active) in assay [11]. The Potency result in assay [5], in [8] and in assay [9] was “inactive” in each case.

As for `CCN(CCC#N)c1ccc(N=Nc2c(Cl)cc([N+](=O)[O-])cc2Cl)cc1`, the Potency result in assay [1], in assay [3], in assay [11], in assay [5] and in [9] was “inactive” each time. Moreover, the Potency was 48.6 µM (active) in [2] and 12.2 µM (active) in assay [4].

On to `Fc1ccc(C(c2ccc(F)cc2)N2CCN(C/C=C/c3ccccc3)CC2)cc1`, for which the Potency result in assay [1], in assay [3], in [5] and in assay [9] was “inactive” in each case. Besides, the Potency is 33.5 µM (active) in assay [2] and 848 nM (active) in assay [8].

On to `Cc1oc(-c2ccccc2)nc1CCC(=O)c1ccc(CC2SC(=O)NC2=O)cc1` (configuration not stated), for which the Potency entry in assay [1], in assay [3], in assay [4], in [11] and in assay [8] was “inactive” throughout. The figures for the Potency in assay [2], in assay [5] and in assay [6] were 21.1 µM (active), 11 µM (active) and 7.76 µM (active), respectively.

For the compound `Nc1ccccc1O`, the Potency entry in assay [1] and in assay [3] was “inactive” in each case. Moreover, the Potency was 24 µM (active) in assay [2]; 13.5 µM (active) in [4]; 31.3 µM (active) in assay [11]; 19.7 µM (active) in assay [5]; 27.9 µM (active) in assay [6]; 15.7 µM (active) in assay [7]. Moreover, the Potency in [9] is 31.3 µM (active).

As to `O=S1(=O)CC(Cl)(Cl)C(Cl)(Cl)C1`, the Potency result in assay [1], in [11] and in [8] was “inactive” throughout. Also, the Potency in [2] was 0.686 µM (active); in assay [3] it was 0.486 µM (active); in assay [4], 0.545 µM (active); in assay [7] it was 22.4 µM (active); in assay [9], 25.2 µM (active).

(Values after PubChem BioAssay (Tox21).)
